PMC5540273 (PLoS ONE, 2017)

Tests used:
Conditions in all cases: concentration: 1 μM,replicates: in singlicate; n = 1
FGFR1 = tested on: FGFR1
FGFR2 = tested on: FGFR2
FGFR3 = tested on: FGFR3
FGFR4 = tested on: FGFR4
FGR = tested on: FGR
FLT1 = tested on: FLT1
FLT3-autoinhibited = tested on: FLT3-autoinhibited
FLT3 = tested on: FLT3
FLT4 = tested on: FLT4
FRK = tested on: FRK
FYN = tested on: FYN
GAK = tested on: GAK
GCN2(Kin.Dom.2,S808G) = tested on: T1, GCN2(Kin.Dom.2,S808G)
T1 construct: gene EIF2AK4

GRK1 = tested on: GRK1
GRK2 = tested on: T2, GRK2
T2 construct: gene ADRBK1

GRK3 = tested on: T3, GRK3
T3 construct: gene ADRBK2

GRK4 = tested on: GRK4
GRK7 = tested on: GRK7
GSK3A = tested on: GSK3A
GSK3B = tested on: GSK3B
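Note: KINOMEscan kinase panel screen.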

Row | Structure (SMILES) | %Inh (FGFR1) | %Inh (FGFR2) | %Inh (FGFR3) | %Inh (FGFR4) | %Inh (FGR) | %Inh (FLT1) | %Inh (FLT3-autoinhibited) | %Inh (FLT3) | %Inh (FLT4) | %Inh (FRK) | %Inh (FYN) | %Inh (GAK) | %Inh (GCN2(Kin.Dom.2,S808G)) | %Inh (GRK1) | %Inh (GRK2) | %Inh (GRK3) | %Inh (GRK4) | %Inh (GRK7) | %Inh (GSK3A) | %Inh (GSK3B)
1 | Cc1ccc(Nc2ccnc(Nc3ccc4c(c3)CS(=O)(=O)C4)n2)cc1O.Cl [GW579362] | 84% | 79% | 73% | 41% | 97% | 99.6% | 92.7% | 99% | 100% | 99.1% | 97.9% | 87% | 98.4% | 2% | 0% | 22% | 82% | 0% | 63% | 23%
2 | COc1cc(Nc2nccc(N3CCC(NC(=O)c4cccc(C#N)c4)C3)n2)cc(OC)c1OC (centres unmarked) [GSK1379751] | 0% | 0% | 5% | 7% | 37% | 0% | 0% | 44% | 11% | 0% | 0% | 47% | 9% | 0% | 0% | 33% | 0% | 0% | 0% | 5%
3 | O=C(NCC1CC1)c1ccc(-c2cc(C(=O)NC3CC3)ccc2F)cc1 [GW810445] | 0% | 0% | 0% | 0% | 0% | 0% | 0% | 12% | 0% | 2% | 0% | 0% | 0% | 1% | 19% | 0% | 0% | 0% | 0% | 0%
4 | NC(=O)Nc1sc(-c2ccc(F)cc2)cc1C(N)=O [GW789449] | 36% | 7% | 10% | 0% | 45% | 28% | 5% | 50% | 31% | 0% | 20% | 37% | 34% | 12% | 0% | 0% | 87% | 26% | 0% | 17%
5 | COC(=O)c1cccc(NC(=O)NC2CCN(c3ccnc(Nc4cc(OC)c(OC)c(OC)c4)n3)C2)c1 (centres unmarked) [GSK1379767] | 0% | 0% | 32% | 0% | 25% | 13% | 4% | 33% | 14% | 17% | 9% | 27% | 0% | 13% | 0% | 49% | 0% | 0% | 2% | 0%
6 | Cc1ccc2c(-c3ccnc(Nc4ccc(C(F)(F)F)cc4)n3)cnn2n1 [GW819776] | 5% | 0% | 0% | 6% | 4% | 0% | 0% | 59% | 0% | 20% | 9% | 0% | 3% | 28% | 0% | 3% | 21% | 0% | 74% | 36%
7 | O=C(Nc1ccc(Oc2ccc3nc(NC(=O)C4CC4)cn3n2)c(F)c1)c1cccn(-c2ccccc2)c1=O | 0% | 9% | 11% | 6% | 73% | 98.3% | 43% | 98.2% | 99.4% | 45% | 15% | 0% | 20% | 0% | 0% | 0% | 21% | 0% | 25% | 0%
8 | O=C(Nc1n[nH]c2cc(-c3ccco3)ccc12)C1CC1 [SB-737447] | 14% | 0% | 6% | 0% | 0% | 0% | 4% | 59% | 0% | 0% | 0% | 5% | 25% | 23% | 0% | 0% | 68% | 3% | 96.2% | 66%
9 | Cl.Nc1n[nH]c2cc(-c3ccccn3)ccc12 [GSK2189892] | 0% | 15% | 0% | 0% | 10% | 19% | 0% | 0% | 0% | 1% | 0% | 0% | 0% | 0% | 0% | 0% | 0% | 0% | 4% | 0%
10 | OCCn1cc(-c2cnc3nnn(Cc4ccc5ncccc5c4)c3n2)cn1 | 0% | 0% | 0% | 0% | 5% | 0% | 0% | 0% | 0% | 0% | 0% | 6% | 0% | 3% | 0% | 1% | 0% | 0% | 0% | 0%
